Results from PubChem BioAssay (EPA / NIEHS).
Values joined by “and” are separate entries in the source; they are usually repeats but may differ in a detail not shown here. Equal entries are not always repeated. More than one record can exist for a structure, and the calls need not agree. Active and inactive are the calls of the source. How the source made its calls: active means hit-call score of the fitted dose curve at least 0.9, where 1 is the maximum; inactive means score below 0.9.

Key:
[1] = ATG_CRE_CIS: Attagene CIS-FACTORIAL HepG2 Assay for human cAMP Responsive Element (CRE) binding protein 3 (AID 2282926); details: HepG2 CRE cis-reporter, Attagene multiplexed mRNA; actives raise or lower the signal
How it was run: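 HepG2 cells transiently transfected with cis-element-driven multiple reporter transcription units; CRE reporter mRNA measured 24 h after dosing by RT-PCR, 6-FAM labelling, HpaI digestion and capillary electrophoresis. Bidirectional fit versus DMSO baseline.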

[2] = molecular target: CCAAT/enhancer-binding protein beta (Homo sapiens) (UniProt P17676); test: ATG_C_EBP_CIS: Attagene CIS-FACTORIAL HepG2 Assay for human CCAAT/Enhancer Binding Protein (C/EBP) beta (AID 2282927); details: HepG2 Attagene cis-factorial transcription factor reporter; actives raise or lower the signal
How it was run: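 HepG2, transient MRTU transfection, 24 h treatment. RT-PCR plus CE fluorescence; DMSO negative control, bidirectional fit.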

[3] = ATG_CMV_CIS: Attagene CIS-FACTORIAL HepG2 Assay for human CMV (Internal Marker) (AID 2282928); details: HepG2 CMV promoter reporter, transcription factor profiling; actives raise or lower the signal;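 further: endpoint acts as a background internal control marker rather than a target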
How it was run: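 Endogenous transcription factor activity read in HepG2 via transfected cis-promoter reporter units. After 24 h dosing, reporter mRNA measured by RT-PCR/capillary electrophoresis; gain or loss of signal fit relative to DMSO.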

[4] = ATG_DR4_LXR_CIS: Attagene CIS-FACTORIAL HepG2 Assay for human Liver X Receptor (LXR), DR4 submotif (AID 2282929); details: HepG2 Attagene DR4 cis-reporter, mRNA transcription; actives raise or lower the signal
How it was run: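 HepG2, transient MRTU transfection, cis-element (DR4) promoter; 24 h compound exposure; total RNA → oligo(dT) RT → PCR → 6-FAM primer extension → HpaI cut → CE. Gain/loss vs DMSO, bidirectional fit.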

[5] = molecular target: Aryl hydrocarbon receptor (Homo sapiens) (UniProt P35869); test: ATG_Ahr_CIS: Attagene CIS-FACTORIAL HepG2 Assay for human Aryl Hydrocarbon Receptor (Ahr) (AID 2282930); details: HepG2 AhR cis-factorial reporter transcription; actives raise or lower the signal
How it was run: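 Endogenous factor activity is tracked through cis-promoter reporter units transfected into HepG2 cells. Transcript levels at 24 h are read by fluorescent RT-PCR and capillary electrophoresis, with activity in either direction scored relative to DMSO.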

[6] = ATG_AP_1_CIS: Attagene CIS-FACTORIAL HepG2 Assay for human Activator Protein 1 (AP-1) (AID 2282931); details: HepG2 Attagene cis-factorial AP-1 reporter mRNA; actives raise or lower the signal
How it was run: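 Transient MRTU transfection of HepG2 → 24 h chemical treatment → RNA isolation, RT-PCR, 6-FAM labelling, HpaI digest → capillary electrophoresis. Fit: bidirectional, DMSO negative control.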

[7] = ATG_AP_2_CIS: Attagene CIS-FACTORIAL HepG2 Assay for human Activator Protein 2 (AP-2) (AID 2282932); details: HepG2 AP-2 cis-reporter, Attagene transcription factor profiling; actives raise or lower the signal
How it was run: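 Multiplexed mRNA reporter assay in HepG2: cis-regulated units report endogenous factor activity after 24 h treatment. Fluorescence from capillary electrophoresis of RT-PCR products gives the signal, with DMSO as baseline.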

[8] = ATG_BRE_CIS: Attagene CIS-FACTORIAL HepG2 Assay for human Bone Morphogenetic Protein (BMP) Response Element (BRE) (AID 2282933); details: HepG2 BMP response element reporter, Attagene transcription factor profiling; actives raise or lower the signal
How it was run: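 Transient MRTU transfection of human HepG2 liver cells; 24 h compound treatment; total RNA isolated, reverse-transcribed, PCR-amplified, 6-FAM labelled, HpaI-cut, capillary electrophoresis. DMSO = negative control/baseline, bidirectional fit.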

[9] = molecular target: Retinoic acid receptor alpha (Homo sapiens) (UniProt P10276); test: ATG_DR5_RAR_CIS: Attagene CIS-FACTORIAL HepG2 Assay for human Retinoic Acid Receptor Alpha (RARE), DR5 submotif (AID 2282934); details: HepG2 Attagene cis-factorial RARE DR5 reporter, mRNA; actives raise or lower the signal;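 on AC50: reporter responds to endogenous RAR alpha beta and gamma in HepG2 not RARA alone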
How it was run: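 After 24 h of chemical exposure, transiently transfected HepG2 cells were lysed for total RNA; the DR5-regulated reporter transcript was quantified via RT-PCR and capillary electrophoresis, with activity fitted bidirectionally against DMSO.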

[10] = molecular target: Transcription factor E2F1 (Homo sapiens) (UniProt Q01094); test: ATG_E2F_CIS: Attagene CIS-FACTORIAL HepG2 Assay for human E2F Transcription Factor 1 (AID 2282935); details: HepG2 Attagene cis-reporter, E2F reporter RNA transcripts; actives raise or lower the signal
How it was run: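 Measures reporter transcript levels via RT-PCR with capillary electrophoresis detection in HepG2 cells harboring cis-regulated reporter units; 24 h post-dose; bidirectional curve fitting with DMSO as baseline.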

[11] = ATG_E_Box_CIS: Attagene CIS-FACTORIAL HepG2 Assay for human Enhancer Box (E-box) (AID 2282936); details: HepG2 E-box cis-reporter transcription, actives raise or lower the signal
How it was run: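 First, HepG2 cells receive multiple cis-regulated reporter constructs by transient transfection. Next, chemicals are applied for 24 h. Finally, reporter mRNA is quantified via RT-PCR and capillary electrophoresis, with DMSO as baseline.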

[12] = ATG_M_61_CIS: Attagene CIS-FACTORIAL HepG2 Assay for M61 Transcription Factor (Internal Marker) (AID 2282937); details: HepG2 Attagene CIS-FACTORIAL M61 internal marker reporter; actives raise or lower the signal
How it was run: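 Human liver HepG2, transient MRTU transfection (cis promoter elements), 24 h compound. Total RNA → oligo(dT) RT → PCR → FAM label → HpaI → CE. Internal background marker; bidirectional fitting, DMSO = baseline.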

[13] = ATG_EGR_CIS: Attagene CIS-FACTORIAL HepG2 Assay for human Early Growth Response 1 (EGR1) (AID 2282938); details: HepG2 Attagene CIS-FACTORIAL EGR reporter mRNA; actives raise or lower the signal
How it was run: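 Transient transfection of human HepG2 with multiple cis-regulated reporter units, chemical exposure 24 h, total RNA isolated. Reverse transcription, PCR, fluorescent labelling and capillary electrophoresis quantify reporter transcripts; activity fitted bidirectionally against DMSO.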

[14] = ATG_M_19_CIS: Attagene CIS-FACTORIAL HepG2 Assay for M19 Transcription Factor (Internal Marker) (AID 2282939); details: HepG2 Attagene CIS-FACTORIAL M19 internal marker reporter; actives raise or lower the signal
How it was run: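 Transfect HepG2 with MRTU reporter library → dose chemical, 24 h → isolate total RNA, reverse-transcribe with oligo(dT) → PCR, 6-FAM label, HpaI cut (2 h, 37 C) → capillary electrophoresis. Bidirectional fit vs DMSO.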

[15] = ATG_ERE_CIS: Attagene CIS-FACTORIAL HepG2 Assay for Estrogen Response Element (ERE) (AID 2282940); details: HepG2 ERE cis-reporter, Attagene RNA transcript; actives raise or lower the signal
How it was run: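 Transient MRTU transfection of human HepG2; cis-element promoters; 24 h dosing; total RNA → RT (oligo dT) → PCR → 6-FAM primer extension → HpaI digest → CE fluorescence. Bidirectional fit, DMSO baseline.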

[16] = ATG_Ets_CIS: Attagene CIS-FACTORIAL HepG2 Assay for human Erythroblast Transformation Specific (ETS) (AID 2282941); details: HepG2 ETS cis-reporter transcription, actives raise or lower the signal
How it was run: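 Steps: transfect HepG2 with multiple reporter units; treat compound 24 h; isolate RNA, DNase-treat, reverse-transcribe; PCR-amplify, label with 6-FAM, digest with HpaI; separate by capillary electrophoresis. Activity fitted both directions versus DMSO.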

[17] = molecular target: Hepatocyte nuclear factor 3-beta (Homo sapiens) (UniProt Q9Y261); test: ATG_FoxA2_CIS: Attagene CIS-FACTORIAL HepG2 Assay for human Forkhead box A2 (FOXA2) (AID 2282942); details: HepG2 cis-reporter transcription factor activity, 24 h; actives raise or lower the signal
How it was run: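 Transient MRTU transfection of HepG2 liver cells; 24 h treatment; total RNA → oligo(dT) RT → PCR → FAM primer extension → HpaI cut → CE. Bidirectional fit vs DMSO.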

[18] = ATG_FoxO_CIS: Attagene CIS-FACTORIAL HepG2 Assay for human Forkhead box O (FoxO) (AID 2282943); details: HepG2 Attagene cis-reporter, FoxO element, mRNA; actives raise or lower the signal
How it was run: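 Transfected HepG2 reporter cells exposed to test chemical for 24 h; reporter RNA measured by reverse transcription, PCR and fluorescent capillary electrophoresis; curves fitted for increases and decreases against DMSO.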

[19] = ATG_GATA_CIS: Attagene CIS-FACTORIAL HepG2 Assay for human GATA Binding Protein (AID 2282944); details: HepG2 GATA cis-element reporter, Attagene multiplex mRNA; actives raise or lower the signal
How it was run: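 Transient MRTU transfection, HepG2, 24 h compound exposure. Total RNA → oligo(dT) RT → PCR → 6-FAM primer extension → HpaI cut → CE. Bidirectional fit vs DMSO.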

[20] = APR_HepG2_NuclearSize_72hr: Apredica 72-hour HepG2 Assay for Nuclear Size (AID 2282925); details: high-content imaging, actives raise or lower the signal
How it was run: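 HepG2 cells dosed 72 h at 0.39–200 uM (10 concentrations, duplicate) in 0.5% v/v DMSO final. Fixed, Hoechst 33342-stained nuclei imaged; nuclear diameter measured by automated image analysis. Bidirectional fit versus DMSO.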

Measured: AC50

CCAAT/enhancer-binding protein beta (Homo sapiens), sequence (P17676 whole entry, looked up): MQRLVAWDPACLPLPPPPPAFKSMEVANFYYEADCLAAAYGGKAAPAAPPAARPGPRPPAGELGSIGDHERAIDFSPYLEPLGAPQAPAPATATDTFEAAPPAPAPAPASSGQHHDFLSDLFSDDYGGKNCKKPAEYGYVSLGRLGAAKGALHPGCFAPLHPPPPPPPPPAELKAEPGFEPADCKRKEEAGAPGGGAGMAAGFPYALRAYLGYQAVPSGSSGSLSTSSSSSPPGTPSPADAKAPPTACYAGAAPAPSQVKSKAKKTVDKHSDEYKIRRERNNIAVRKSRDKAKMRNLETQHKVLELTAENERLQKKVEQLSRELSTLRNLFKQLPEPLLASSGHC
Aryl hydrocarbon receptor (Homo sapiens), sequence (P35869 whole entry, looked up): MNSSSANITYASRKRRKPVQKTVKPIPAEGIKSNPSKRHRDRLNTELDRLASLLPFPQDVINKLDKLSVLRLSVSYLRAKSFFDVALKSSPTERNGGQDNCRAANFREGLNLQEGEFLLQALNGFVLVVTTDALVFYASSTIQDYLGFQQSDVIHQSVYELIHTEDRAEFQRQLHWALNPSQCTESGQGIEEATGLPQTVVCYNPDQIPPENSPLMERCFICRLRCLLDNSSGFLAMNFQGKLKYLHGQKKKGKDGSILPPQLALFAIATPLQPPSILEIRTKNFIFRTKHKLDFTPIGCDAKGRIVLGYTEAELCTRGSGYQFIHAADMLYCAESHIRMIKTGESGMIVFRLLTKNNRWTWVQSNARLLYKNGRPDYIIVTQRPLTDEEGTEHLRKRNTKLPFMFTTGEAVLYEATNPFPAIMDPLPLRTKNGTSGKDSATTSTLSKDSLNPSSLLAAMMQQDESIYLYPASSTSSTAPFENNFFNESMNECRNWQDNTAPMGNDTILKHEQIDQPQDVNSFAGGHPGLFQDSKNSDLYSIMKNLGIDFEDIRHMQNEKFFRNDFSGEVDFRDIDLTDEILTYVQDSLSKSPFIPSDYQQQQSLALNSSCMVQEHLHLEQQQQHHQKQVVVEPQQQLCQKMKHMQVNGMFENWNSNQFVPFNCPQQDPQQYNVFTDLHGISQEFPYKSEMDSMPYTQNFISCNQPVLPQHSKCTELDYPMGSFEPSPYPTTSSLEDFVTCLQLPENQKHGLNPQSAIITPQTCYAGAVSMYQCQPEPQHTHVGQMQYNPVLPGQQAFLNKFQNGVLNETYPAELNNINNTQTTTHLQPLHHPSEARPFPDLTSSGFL
Retinoic acid receptor alpha (Homo sapiens), sequence (P10276 whole entry, looked up): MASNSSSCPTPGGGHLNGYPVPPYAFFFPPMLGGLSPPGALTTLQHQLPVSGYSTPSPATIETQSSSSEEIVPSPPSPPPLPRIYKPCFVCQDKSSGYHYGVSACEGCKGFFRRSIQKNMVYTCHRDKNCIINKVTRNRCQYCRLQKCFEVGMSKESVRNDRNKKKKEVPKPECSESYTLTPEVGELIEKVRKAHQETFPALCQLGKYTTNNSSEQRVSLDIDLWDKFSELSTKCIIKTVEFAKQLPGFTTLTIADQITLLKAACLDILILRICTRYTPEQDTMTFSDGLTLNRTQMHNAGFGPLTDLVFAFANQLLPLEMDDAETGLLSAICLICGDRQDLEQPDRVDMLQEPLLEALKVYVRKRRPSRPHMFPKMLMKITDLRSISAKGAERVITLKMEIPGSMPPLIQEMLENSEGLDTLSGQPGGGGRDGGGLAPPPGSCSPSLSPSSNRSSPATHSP
Transcription factor E2F1 (Homo sapiens), sequence (Q01094 whole entry, looked up): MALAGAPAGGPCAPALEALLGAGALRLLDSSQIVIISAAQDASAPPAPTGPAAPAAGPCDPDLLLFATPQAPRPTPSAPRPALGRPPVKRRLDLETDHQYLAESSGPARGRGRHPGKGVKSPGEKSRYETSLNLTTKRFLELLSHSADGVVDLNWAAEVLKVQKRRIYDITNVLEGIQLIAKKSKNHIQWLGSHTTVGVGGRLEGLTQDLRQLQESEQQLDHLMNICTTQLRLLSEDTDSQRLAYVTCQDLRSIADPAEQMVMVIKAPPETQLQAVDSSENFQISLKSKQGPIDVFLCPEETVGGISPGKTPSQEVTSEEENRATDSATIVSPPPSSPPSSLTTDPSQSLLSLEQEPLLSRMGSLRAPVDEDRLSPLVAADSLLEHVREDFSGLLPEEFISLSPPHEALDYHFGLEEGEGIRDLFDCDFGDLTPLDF
Hepatocyte nuclear factor 3-beta (Homo sapiens), sequence (Q9Y261 whole entry, looked up): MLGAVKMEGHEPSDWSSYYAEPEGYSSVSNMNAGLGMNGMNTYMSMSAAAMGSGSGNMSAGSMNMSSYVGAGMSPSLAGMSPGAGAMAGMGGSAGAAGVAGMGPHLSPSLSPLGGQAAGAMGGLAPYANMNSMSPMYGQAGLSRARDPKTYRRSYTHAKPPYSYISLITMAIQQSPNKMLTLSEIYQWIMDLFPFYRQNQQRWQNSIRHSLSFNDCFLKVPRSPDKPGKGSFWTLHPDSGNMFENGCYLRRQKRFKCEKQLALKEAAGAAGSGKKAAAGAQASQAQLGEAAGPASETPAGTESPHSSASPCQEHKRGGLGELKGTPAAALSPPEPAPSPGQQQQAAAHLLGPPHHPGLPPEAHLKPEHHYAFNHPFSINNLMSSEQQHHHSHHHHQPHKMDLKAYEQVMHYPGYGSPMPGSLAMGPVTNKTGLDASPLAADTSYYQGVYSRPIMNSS

COC(=O)c1ccc(C(=O)OC)cc1
not listed: [20]
inactive: all other assays above

O=C(c1ccc(OCCN2CCCCC2)cc1)c1c(-c2ccc(O)cc2)sc2cc(O)ccc12
active: [1] 11.1 µM and 14.7 µM | [3] 14.8 µM and 7.91 µM | [4] 20.3 µM and 19.9 µM | [5] 19.3 µM | [6] 17.5 µM and 16.9 µM and 13.1 µM | [7] 11.1 µM and 15.4 µM | [11] 11.1 µM and 7.95 µM | [13] 11.1 µM and 12.6 µM and 7.51 µM | [14] 11.3 µM and 11.1 µM | [16] 13.6 µM and 17 µM
inactive: [20] | [1] | [3] | [4] | [5] | [6] | [7] | [8] | [10] | [11] | [12] | [13] | [14] | [16] | [17] | [18] | [19]

Cc1cccc(O)c1
not listed: [9] | [20]
inactive: all other assays above

CCNC(=S)NCC
not listed: [9] | [20]
inactive: all other assays above

C[C@]12CC[C@@H]3c4ccc(O)cc4CC[C@H]3[C@@H]1CC[C@@H]2O
active: [7] 65.8 µM
inactive: [20] | [1] | [4] | [6] | [7] | [8] | [10] | [11] | [12] | [13] | [14] | [17] | [18] | [19]

C[N+](C)(C)CCO
not listed: [9] | [20]
inactive: all other assays above

CC(C)COC(=O)c1ccccc1
not listed: [16] | [20]
inactive: all other assays above

CCCCCCCCCCCCS
active: [2] 24.2 µM | [4] 33.4 µM | [6] 48.8 µM | [9] 9.11 µM
not listed: [10] | [20]
inactive: all other assays above

O=[N+]([O-])c1cc(N(CCO)CCO)ccc1NCCO
not listed: [16] | [20]
inactive: all other assays above

C=C(C)C(=O)OCCOCCOC(=O)C(=C)C
not listed: [9] | [20]
inactive: all other assays above

CC/C=C\C#N
not listed: [9] | [20]
inactive: all other assays above

CCC(C)(C)C1CCC(OC)CC1 (centres undefined)
not listed: [9] | [20]
inactive: all other assays above

COc1ccccc1NC(=O)CC(C)=O
active: [5] 34.8 µM
not listed: [10] | [20]
inactive: all other assays above

CCC=C(C)C=O
active: [15] 27.4 µM
not listed: [9] | [20]
inactive: all other assays above
